Assay outcomes deposited in PubChem BioAssay by several laboratories.
Shown are actives, neighbours in structure and some others; about 2.7% of the full set was active somewhere.
SENP6 block = SENP6 protease inhibitors, primary screen, biochemical, luminescence, uHTS | inhibition, % at 10 µM | 330,000 tested, 1.8% active | Recombinant SENP6 catalytic domain, aminoluciferin luminescence | Sentrin-specific protease 6 (Homo sapiens), Q9GZR1 | AID 2599, 2010;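 active = inhibition above about 50% at the single tested dose, limit read from the data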;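 note: plate controls were DMSO wells with enzyme for no effect and DMSO wells lacking enzyme for full effect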
SENP8 block-1 = human SENP8 protease inhibitors, primary screen, biochemical, fluorescence, Nedd8 protein substrate, uHTS | Sentrin-specific protease 8 (Homo sapiens), Q96LD8 | 360,000 tested, 0.64% active | inhibition, % at 20 µM | recombinant SENP8; in the data active = inhibition mostly above about 40%, no sharp cut-off; inactive = mostly below about 27%
Target sequence (Q96LD8 whole entry, looked up): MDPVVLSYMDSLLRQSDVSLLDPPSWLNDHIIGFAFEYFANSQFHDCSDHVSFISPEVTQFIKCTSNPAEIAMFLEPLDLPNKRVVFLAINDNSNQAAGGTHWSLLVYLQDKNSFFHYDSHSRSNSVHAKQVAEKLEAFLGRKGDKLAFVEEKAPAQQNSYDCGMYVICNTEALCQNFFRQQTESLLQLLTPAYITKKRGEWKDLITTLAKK
SENP8 block-2 = SENP8 protease inhibitors, primary screen, biochemical, luminescence; Sentrin-specific protease 8 (Homo sapiens), Q96LD8; purified SENP8, Z-RLRGG-aminoluciferin cleavage; inhibition, % at 10 µM; 330,000 tested, 1.2% active; AID 2540, 2010; in the data active = inhibition above about 50%
HSP90 inh = HSP90 inhibitors, primary screen, cell lysate, luminescence; Heat shock protein HSP 90 (rabbit reticulocyte lysate; luciferase refolding); Rabbit reticulocyte lysate, luciferase refolding luminescence, 3 h; inhibition, % at 5.6 µM; 290,000 tested, 0.91% active;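 active = inhibition above the screen-wide mean plus 3 SD, computed separately per campaign, cut at about 16% in these data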;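 note: 0% = DMSO wells and 100% = 60 µM geldanamycin wells; inhibitors lower the luminescence because luciferase stays unfolded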
SENP7 block = SENP7 protease inhibitors, primary screen, biochemical, luminescence, uHTS; inhibition, % at 5 µM; 330,000 tested, 1.5% active; recombinant SENP7, Z-RLRGG-aminoluciferin luminescence, 40 min;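 active = inhibition above about 50% at the single test dose, limit read from the data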;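 note: plate controls were DMSO with enzyme for no effect and no enzyme buffer wells for full effect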
SENP8 conf = SENP8 protease inhibitors, retest, confirmation, biochemical, luminescence, single concentration; shares compounds with SENP7 block; Recombinant SENP8, Z-RLRGG-aminoluciferin luminescence, 60 min; inhibition, % at 12.5 µM; 6,200 tested, 40% active; AID 488912, 2010;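 active = mean inhibition across replicates above about 50%, limit read from the data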
SENP6 confirm = SENP6 protease inhibitors, confirmation, biochemical, luminescence, single concentration. shares compounds with SENP7 block. recombinant SENP6, Z-RLRGG-aminoluciferin luminescence. inhibition, % at 12.5 µM. 6,200 tested, 58% active
SENP7 conf = SENP7 protease inhibitors, retest, confirmation, biochemical, luminescence, single concentration; shares compounds with SENP7 block; recombinant SENP7, Z-RLRGG-aminoluciferin luminescence, 40 min; inhibition, % at 12.5 µM; 6,200 tested, 69% active
Casp3 SENP sel = caspase-3 protease inhibitors, confirmation, selectivity assay for SENP inhibitor project, biochemical, single concentration; shares compounds with SENP7 block; purified caspase-3, Z-DEVD-aminoluciferin luminescence, 60 min; inhibition, % at 12.5 µM; 6,200 tested, 60% active; AID 488918, 2010;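 active = mean inhibition above about 50%, limit read from the data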;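 note: plate controls were enzyme with DMSO for no effect and wells without caspase-3 for full effect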
Target sequence (P42574 28-227 limits assumed): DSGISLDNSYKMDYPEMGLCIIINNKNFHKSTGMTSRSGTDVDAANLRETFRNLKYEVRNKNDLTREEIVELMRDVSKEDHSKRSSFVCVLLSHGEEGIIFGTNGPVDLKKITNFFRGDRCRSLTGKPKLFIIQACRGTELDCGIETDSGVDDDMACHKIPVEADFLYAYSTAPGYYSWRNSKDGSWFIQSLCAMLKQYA
SENP luc ctr = interferes with luciferase luminescence in SENP counter-screen | shares compounds with SENP7 block | Pre-incubated SENP8/Z-RLRGG-aminoluciferin, luciferase luminescence interference | inhibition, % at 12.5 µM | 6,200 tested, 39% active | AID 488919;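 active = mean inhibition above about 50% when retested at one dose, limit read from the data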;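 note: plate controls were DMSO wells with completed reaction for no effect and substrate without enzyme for full effect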
* hit, by the source's call; . = not tested or not shown; ! = not confirmed by another sample.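 Rule for the calls, unless noted: active = mean inhibition above about 50% in the one-dose retest (limit read from the data); inactive = the rest.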

SMILES | SENP6 block | SENP8 block-1 | SENP8 block-2 | HSP90 inh | SENP7 block | SENP8 conf | SENP6 confirm | SENP7 conf | Casp3 SENP sel | SENP luc ctr
O=C(CNc1cccc2ccccc12)N/N=C/C=C/c1ccco1 | 82* | -86 | 60* | 5 | 32 | 1 | 6 | 13 | 4 | 3
O=C(Nc1nnc(C(F)(F)F)s1)c1ccc(Br)s1 | 53* | -28 | 73* | 4 | 62* | 2 | 53* | 77* | 43 | 50
Cc1cc(/C=C2\Cc3ccccc3C2=O)c(C)n1-c1ccccc1 | 48 | -393 | 65* | 6 | 5 | 46 | 91* | 97* | 68* | 14
Cc1cccc(C(=O)Nc2nnc(SCC(=O)Nc3ccc4c(c3)oc3ccccc34)s2)c1 | -43 | -19 | -16 | -4 | -3 | . | . | . | . | .
N/C(=N\OC(=O)c1ccccc1Cl)c1cccc([N+](=O)[O-])c1 | 75* | 15 | 67* | 12 | 90* | 59* | 60* | 91* | 59* | 81*
O=C(Nc1ccc2c(c1)OCO2)c1ccccc1 | 62* | 11 | 41 | 9 | 55* | 50 | 47 | 81* | 81* | 61*
CC(=O)N(C)c1ccc(NC(=O)Cc2cccc3ccccc23)cc1 | 1 | 20 | -4 | . | 2 | . | . | . | . | .
Cc1ccc(NC2=C/C(=N/S(=O)(=O)c3cccs3)c3ccccc3C2=O)cc1 | 77* | 94* | 46 | 1 | 69* | 10 | 54* | 12 | 3 | -5
Cc1ccc(S(=O)(=O)Nc2ccc(N=Nc3ccc(O)cc3)cc2)cc1 | -15 | 20 | -10 | -4 | -9 | . | . | . | . | .
O=C(Nc1ccc2c(c1)Cc1ccccc1-2)c1cc2ccccc2o1 | -5 | -307 | 3 | 1 | 6 | . | . | . | . | .
O=c1[nH]c2ccc(S(=O)(=O)N3CCN(c4ccc(F)cc4)CC3)cc2o1 | 14 | 4 | 55* | -2 | 1 | 6 | 6 | -7 | -6 | -2
CCCCN(C(=O)NC(=O)Nc1ccccc1OC)S(C)(=O)=O | -2 | 4 | 3 | 0 | 56* | 9 | 7 | 1 | -1 | -8
COc1ccc(-c2csc(Nc3cccc(C)n3)n2)cc1 | 90* | 8 | 88* | -1 | 81* | 6 | 81* | 96* | 54* | 8
CCCCCCNC(=O)c1cc(S(=O)(=O)N2CCc3ccccc32)ccc1F | 3 | 1 | 1 | 3 | -4 | . | . | . | . | .
COc1ccc(CCN(Cc2cc3ccc(C)cc3n3nnnc23)C(C)=O)cc1OC | 14 | 3 | 1 | 0 | 0 | . | . | . | . | .
O=C(CS(=O)(=O)c1ccccc1)c1ccc2c(c1)OCCO2 | 57* | 4 | 34 | 3 | 51* | 63* | 60* | 86* | 82* | 65*
CC1CCN(C2=C(NS(=O)(=O)c3ccc(Br)cc3)C(=O)c3ccccc3C2=O)CC1 | 55* | 26 | 29 | -2 | 27 | 9 | 14 | -2 | 15 | 0
O=C1c2ccccc2C(=O)c2c(O)c(O)cc(O)c21 | 14 | 18 | 10 | . | 6 | . | . | . | . | .
c1ccc(-n2nnnc2Oc2ccc(-c3nnco3)cc2)cc1 | 7 | 16 | -1 | 2 | 4 | . | . | . | . | .
O=C(O)c1ccc(NCCC2=CCCCC2)c([N+](=O)[O-])c1 | 86* | 17 | 82* | -3 | 11 | 4 | 87* | 97* | 88* | 78*
CCn1c(CO)nc2c1c(=O)[nH]c(=O)n2Cc1ccccc1 | 19 | 3 | 10 | 1 | 2 | . | . | . | . | .
Clc1ccc(C2=Nc3cc(Cl)ccc3OC2)cc1 | 81* | 11 | 76* | 3 | 81* | 15 | 12 | 20 | 41 | -6
CN1C(=O)/C(=C/c2ccc(OC(=O)c3ccco3)cc2)SC1=S | 73* | 20 | 75* | 1 | 79* | 28 | 21 | 19 | 47 | 45
O=C(C1CCN(S(=O)(=O)c2cccnc2)CC1)N1CCN(C2CCCC2)CC1 | -8 | 10 | -4 | 2 | -6 | . | . | . | . | .
Cc1cc(C(=O)COC(=O)c2ccc(O)cc2)c(C)n1Cc1ccco1 | 33 | 0 | -5 | -5 | -5 | . | . | . | . | .
SMILES | SENP6 block | SENP8 block-1 | SENP8 block-2 | HSP90 inh | SENP7 block | SENP8 conf | SENP6 confirm | SENP7 conf | Casp3 SENP sel | SENP luc ctr
Brc1ccc(-c2cnc(-c3cccs3)o2)cc1 | 69* | -370 | 41 | -3 | 62* | 56* | 67* | 86* | 36 | 47
O=c1oc2cc(O)ccc2c2oc3cc(O)ccc3c12 | 74* | -376 | 69* | 1 | 7 | 45 | 50 | 89* | 63* | 12
NNc1nc(-c2ccccc2)c2cc(Br)ccc2n1 | -12 | -18 | 2 | 3 | 7 | . | . | . | . | .
O=C(Nc1ccc(F)cc1)C(=O)c1c(O)[nH]c2ccc([N+](=O)[O-])cc12 | 75* | 36 | 53* | -2 | 4 | 66* | 68* | 91* | 74* | 36
CCCCCCCOc1ccc(-c2ccc(C#N)cn2)cc1 | -26 | -297 | -2 | 0 | -5 | . | . | . | . | .
COc1cc(/C=N/NC(=O)c2cc(C)oc2C)ccc1O | -5 | -36 | -11 | 0 | -1 | . | . | . | . | .
Cn1cc(C(=O)O)c(-c2ccc3c(c2)OCCCO3)n1 | -5 | 2 | -3 | -3 | 6 | . | . | . | . | .
O=C1C(=Cc2cccs2)Oc2ccccc21 | . | -131 | . | . | . | . | . | . | . | .
COc1ccc(Nc2nnc(-c3ccncc3)s2)cc1Cl | 73* | -276 | 66* | 9 | 96* | 30 | 24 | 44 | 54* | 6
CCC(=O)Nc1cnc(NC(=O)c2cccc(F)c2)cc1C | 58* | 12 | 18 | 13 | 59* | 43 | 41 | 78* | 83* | 45
O=C(OCc1ccccc1)c1ccc2c(c1)-c1ccccc1C2=O | 21 | 35 | -5 | 0 | 14 | . | . | . | . | .
